Source: PubChem BioAssay
A selection: hits, their analogues and other compounds. The true share with any hit is near 3%.
EBV LMP1 NFkB: reduces LMP1-driven NF-kappaB luciferase signal. LMP1-induced NF-kappaB luciferase reporter cells, luminescence. inhibition, % at 12.5 µM. 0.69% of 350,000 active. AID 504558; in the data active means inhibition above about 41%; inconclusive means no clear call, values can overlap the other calls
TROY signal inh: inhibitors of TROY-dependent NF-kB signaling; Q293 LMP1-TROYcd NF-kB luciferase reporter, 4 h; inhibition, % at 10 µM; 0.98% of 360,000 active; AID 1347056;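 active means compounds whose plate-normalised and pattern-corrected inhibition of the luciferase reporter signal at the single screening dose is 50% or more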
LGR2 antag: blocks bursicon-induced cAMP signaling via Drosophila LGR2. AID 720647. 0.35% of 380,000 active. HEK293 LGR2, CRE-luciferase, bursicon-stimulated, 4 h. inhibition, % at 9.99 µM;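 active means drop in luminescence signal, shown as inhibition above about 50% in the replicate tests, limit read from the data, passing the limit was not always enough; inconclusive means probably only some replicates passing the limit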;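 further: agonist challenge used bursicon conditioned medium at about half maximal strength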
TRPM1 prom inh: MITF TRPM1 promoter inhibition in SK-MEL-5 cells. SK-MEL-5 TRPM1 promoter luciferase, 24 h. inhibition, % at 12.5 µM. 0.83% of 330,000 active. AID 488899;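 active means mean inhibition across replicates of 60% or more, whatever share of single replicates reaches that level; inconclusive means some that reach 60%, reason not given; inactive means mean inhibition across replicates below 60%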
MITF TRPM1 HTS: activators of MITF-driven TRPM1 promoter activity in SK-MEL-5 cells; activation, % at 12.5 µM; SK-MEL-5 TRPM1-promoter luciferase, 24 h; % of positive control, neutral wells = 0; 0.75% of 300,000 active;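 active means mean activation of at least 80% with every replicate also reaching 80%; inconclusive means mean reaches 80% but some replicate falls short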
TWEAK-Fn14 inh: TWEAK-Fn14 signaling inhibition. TWEAK-stimulated Fn14 reporter cells, luciferase luminescence, 8 h. inhibition, % at 10 µM. 2% of 360,000 active; in the data active means inhibition above about 50%
A number is an active result; - = inactive; ? = inconclusive; . = no result shown; ! = not active in a repeat.

SMILES	EBV LMP1 NFkB	TROY signal inh	LGR2 antag	TRPM1 prom inh	MITF TRPM1 HTS	TWEAK-Fn14 inh
Fc1cccc2sc(Nc3nc4cc5c(cc4s3)OCCO5)nc12	-	72	-	-	-	73
CN1C(=O)c2cc(NC(=O)c3ccccc3)ccc2OC[C@@H]2O[C@@H](CC(=O)O)CC[C@H]21	.	.	-	.	.	.
O=C(O)CSc1nc2sc3c(c2c(=O)n1Cc1ccccc1)CCCCC3	-	57	-	-	-	51
C[C@@H]1CN([C@H](C)CO)S(=O)(=O)c2ccc(C3=CCCCC3)cc2O[C@H]1CN(C)Cc1cccc(C(=O)O)c1	.	.	-	.	.	.
O=C(CN1CCCC1c1ccc2c(c1)OCCO2)NC(=O)Nc1ccccc1 (stereo not given)	-	60	-	-	-	68
CCOC(=O)c1sc(Nc2ccccc2)nc1C	-	-	-	-	94	-
COC(=O)CCn1nnc(-c2ccc(C(C)C)cc2)n1	?	50.3	.	68.3	.	68.1
CC=Cc1ccc2n(c1=O)C[C@@H]1[C@@H](CO)[C@H](C(=O)N(C)C)N(CCC)[C@H]21 (mixture of isomers)	.	.	-	.	.	.
CC(=O)OCCN(C)c1cc(SC(C)C)c2nonc2c1[N+](=O)[O-]	-	-	-	-	-	-
O=C(NCc1ccco1)/C(=C/C=C/c1ccccc1)NC(=O)c1ccco1	-	-	-	-	-	-
Clc1ccc(SCc2nc3ccccc3[nH]2)cc1	-	-	-	-	119	-
c1ccc(-c2noc(-c3cccc4ccccc34)n2)nc1	-	-	.	-	-	77
Cc1cc(/C=C(\C#N)C(=O)Nc2ccccc2)c(C)n1-c1cccnc1	-	-	-	-	-	-
COc1ccc(C(=O)OCC(=O)c2c[nH]c3ccccc23)cc1OC	67	-	-	-	-	-
O=C(CCCC(=O)N(c1ccc2c(c1)OCCO2)C(C(=O)NC1CCCCC1)c1ccc(Cl)cc1)Nc1ccccn1 (stereo not given)	-	-	-	-	-	63
O=C(c1ccccn1)N1C[C@@H]2[C@H](c3ccccc31)[C@@H](CO)N2C(=O)Cc1ccccc1	.	.	-	.	.	.
C/C(=N\NC(=S)NC1CCCCC1)c1ccc(Cl)c(Cl)c1	-	-	-	-	-	62
C[C@H]1CCCCO[C@H](CN(C)Cc2ccc3c(c2)OCO3)[C@@H](C)CN([C@@H](C)CO)C(=O)c2cc(NC(=O)CCC(F)(F)F)ccc2O1	.	.	-	.	.	.
C[C@@H]1CN([C@H](C)CO)C(=O)c2cccc(NC(=O)c3cnccn3)c2O[C@H]1CN(C)S(=O)(=O)c1ccccc1	.	.	-	.	.	.
Cc1ccc(S(=O)(=O)N(C)C[C@H]2Oc3ccc(NC(=O)Nc4ccc(C(F)(F)F)cc4)cc3C(=O)N([C@@H](C)CO)C[C@H]2C)cc1	.	.	-	.	.	.
O=[N+]([O-])c1ccc(/C=N/Nc2ncccc2[N+](=O)[O-])s1	-	-	-	-	.	-
CCS(=O)(=O)N[C@H]1CC[C@H](CC(=O)NCc2ccc(F)cc2)O[C@H]1CO	.	.	-	.	.	.
O=C(Nc1ccsc1C(=O)O)c1cccc(C(F)(F)F)c1	-	-	-	.	?	-
C[C@@H]1CN([C@@H](C)CO)C(=O)c2cc(NC(=O)CCC(F)(F)F)ccc2O[C@@H](C)CCCCO[C@H]1CN(C)C(=O)Nc1cccc2ccccc12	.	.	-	.	.	.
O=C(Nc1cccc(Cl)c1)C1C2CCC3C(CCC21)C3(Cl)Cl (stereo not given)	-	-	-	-	-	62
SMILES	EBV LMP1 NFkB	TROY signal inh	LGR2 antag	TRPM1 prom inh	MITF TRPM1 HTS	TWEAK-Fn14 inh
O=C(Nc1ccc(Br)cc1)C1CCN(C(=O)c2ccco2)CC1	-	-	-	-	-	55
Cn1nc(-c2ccc(Cl)cc2)c2cc(C(=O)N3CCN(c4ccccc4)CC3)sc21	-	-	-	-	-	-
O=C1c2ccc3c4c(ccc(c24)C(=O)N1CCCCO)C(=O)N(CCCCO)C3=O	-	-	-	102	-	-
COc1ccc(S(=O)(=O)N(C)C[C@H]2Oc3c(NC(=O)NC(C)C)cccc3C(=O)N([C@@H](C)CO)C[C@@H]2C)cc1	.	.	-	.	.	.
CN=c1scc(-c2ccco2)n1/N=C/c1ccc(O)c(O)c1	-	-	-	-	-	-
CN(C)c1ccc(C(=O)c2ccccc2)cc1	-	-	.	-	-	-
CCCn1c(C)cc(C(=O)COC(=O)c2ccc[nH]c2=O)c1C	48	72	56	-	-	80
O=C(COc1ccc2c(c1)OCO2)Nc1ccc(Cl)cn1	-	-	-	-	83.6	-
O=C(NCCN1C(=O)S/C(=C\c2ccc(Cl)c([N+](=O)[O-])c2)C1=O)C1=COCCO1	-	57	-	-	-	64
Cc1noc(C)c1NC(=O)N(C)C[C@@H]1Oc2ccc(NC(=O)Cn3cnnn3)cc2CC(=O)N([C@H](C)CO)C[C@H]1C	.	.	-	.	.	.
O=C(CN1CCOCC1)N[C@H]1CC[C@H](CCNS(=O)(=O)c2ccccc2F)O[C@@H]1CO	.	.	-	.	.	.
COc1ccc(OCc2cccc(C(=O)Nc3cc(C)on3)c2)cc1	81	-	.	?	-	-
Cc1occc1C(=O)N/N=C/c1ccc2c(c1)OCO2	-	-	-	-	-	64
NC1=NN=C(c2ccc3c(c2)OCCO3)CS1	-	-	-	-	-	58.5
O=C(CCl)N1c2ccccc2Oc2ccc3ccccc3c21	-	73.5	-	88.4	-	69.1
Cc1ccc(-c2csc(NC(=O)C3=NN(c4ccccc4)C(=O)CC3)n2)cc1	-	-	-	-	-	55
CNC[C@H]1Oc2ccc(NS(C)(=O)=O)cc2CC(=O)N([C@@H](C)CO)C[C@H]1C	.	.	-	.	.	.
COC(=O)c1cc(-c2ccc(C)cc2)n[nH]1	-	-	.	-	-	-
O=C(COc1ccccc1[N+](=O)[O-])N/N=C/c1cccc(OC(=O)c2ccc3c(c2)OCO3)c1	-	-	-	-	95	-
CC(=O)OCC(=O)[C@@]1(O)CC[C@H]2[C@@H]3CCC4=CC(=O)CC[C@]4(C)[C@H]3[C@@H](O)C[C@@]21C	86!	-	-	-	-	-
COc1ccc(/C=C/C(=O)c2ccc([N+](=O)[O-])o2)cc1	-	-	-	.	-	53.8
CC(C)(C)n1nnnc1C(c1ccc(Cl)cc1)N1CCCc2ccccc21 (stereo not given)	-	-	.	-	.	-
COc1ccc(NC(=O)Nc2ccc3c(c2)CC(=O)N([C@H](C)CO)C[C@H](C)[C@@H](CN(C)Cc2ccncc2)O3)cc1	.	.	-	.	.	.
O=C(Nc1ccc([N+](=O)[O-])cc1)Nc1ccc(N2CCOCC2)c2nonc12	-	69	67	-	-	-
COc1ccc(N=C2SC(CC(=O)Nc3ccccc3)C(=O)N2Cc2ccccn2)cc1 (stereo not given)	-	-	-	-	-	-
Cc1ccc(S(=O)(=O)Nc2ccc3c(c2)C(=O)N([C@@H](C)CO)C[C@H](C)[C@@H](CN(C)C(=O)Nc2ccc(C(F)(F)F)cc2)OCCCC[C@H](C)O3)cc1	.	.	-	.	.	.
CN(C)c1ccc(C=C2C=CC=C2)cc1	-	-	.	-	-	61.6
